Test results reported in the supplement of paper PMC6555819.

Experiments:
Assay in all cases: PBM binding z-score (relative to random genomic background probes); higher = stronger binding; sequences stand for … in GC…GCGATTGACAGCGTAGAATGAAGG
[1] = test system: FXR:RXRa (NR concentration 270 nM, RXRa partner concentration 90 nM)
Procedure, shortened: (§1)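 Ligand-free nuclear receptor dimers were applied to custom Agilent 4×180K protein-binding microarrays whose double-stranded probes carried direct-repeat seeds, single-nucleotide variants, half-site ablations and random human genomic background sequences in 34-nt variable regions. Incubation lasted 1 h. Binding z-scores were computed against the random background probes from regression-normalized fluorescence.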

[2] = test system: LXRa:RXRa (NR concentration 270 nM, RXRa partner concentration 90 nM)
Procedure, shortened: as §1

[3] = test system: LXRa homodimer (NR concentration 270 nM)
Procedure, shortened: as §1

[4] = test system: LXRb:RXRa (NR concentration 270 nM, RXRa partner concentration 90 nM)
Procedure, shortened: as §1

[5] = test system: LXRb homodimer (NR concentration 270 nM)
Procedure, shortened: as §1

[6] = test system: PPARa:RXRa (NR concentration 270 nM, RXRa partner concentration 90 nM)
Procedure, shortened: as §1

[7] = test system: PPARg:RXRa (NR concentration 180 nM, RXRa partner concentration 90 nM)
Procedure, shortened: as §1

[8] = test system: PPARg:RXRa 270nM:90nM, anti-RXR (NR concentration 270 nM, RXRa partner concentration 90 nM)
Procedure, shortened: as §1

[9] = test system: PPARg:RXRa 30nM:10nM, anti-RXR (NR concentration 30 nM, RXRa partner concentration 10 nM)
Procedure, shortened: as §1

[10] = test system: PPARg:RXRa 90nM:30nM, anti-RXR (NR concentration 90 nM, RXRa partner concentration 30 nM)
Procedure, shortened: as §1

[11] = test system: PPARg:RXRa DBDmut IVT, anti-RXR (DBD mutation: RXRa K156A/R161A, NR concentration 270 nM, RXRa partner concentration 90 nM)
Procedure, shortened: as §1

[12] = test system: PPARg:RXRa IVT, anti-PPARg (NR concentration 270 nM, RXRa partner concentration 90 nM)
Procedure, shortened: as §1

[13] = test system: PPARg DBDmut IVT, anti-PPARg (DBD mutation: PPARg1 K132A/R137A, NR concentration 270 nM)
Procedure, shortened: as §1

[14] = test system: PPARg homodimer (NR concentration 180 nM)
Procedure, shortened: as §1

[15] = test system: PXR:RXRa (NR concentration 270 nM, RXRa partner concentration 90 nM)
Procedure, shortened: as §1

[16] = test system: PXR homodimer (NR concentration 270 nM)
Procedure, shortened: as §1

[17] = test system: RARa:RXR (NR concentration 270 nM, RXRa partner concentration 90 nM)
Procedure, shortened: as §1

[18] = test system: RARa homodimer (NR concentration 270 nM)
Procedure, shortened: as §1

[19] = test system: RARb:RXRa (NR concentration 270 nM, RXRa partner concentration 90 nM)
Procedure, shortened: as §1

| Sequence | PBM binding z-score [1] | PBM binding z-score [2] | PBM binding z-score [3] | PBM binding z-score [4] | PBM binding z-score [5] | PBM binding z-score [6] | PBM binding z-score [7] | PBM binding z-score [8] | PBM binding z-score [9] | PBM binding z-score [10] | PBM binding z-score [11] | PBM binding z-score [12] | PBM binding z-score [13] | PBM binding z-score [14] | PBM binding z-score [15] | PBM binding z-score [16] | PBM binding z-score [17] | PBM binding z-score [18] | PBM binding z-score [19] |
| --- | --- | --- | --- | --- | --- | --- | --- | --- | --- | --- | --- | --- | --- | --- | --- | --- | --- | --- | --- |
| ATATGTAGGTTAGGCTCATTCAGAAAGTAGGGAA | -0.281 | -0.0164 | -0.0399 | 0.129 | 0.223 | 2.21 | 2.96 | 2.43 | 0.952 | 1.84 | 6.49 | 5.75 | 1.4 | 0.501 | -0.124 | 0.16 | -0.184 | 0.657 | 0.339 |
| CGAACTAGGTCACCACGACAGTGAAGAGGTTGGA | 4.13 | 2.41 | 0.318 | 1.87 | -0.171 | 5.18 | 8.44 | 7.14 | 4.87 | 6.86 | 8.39 | 9 | 4.26 | 2.32 | 1.46 | -0.289 | 2.78 | 0.591 | 4.21 |
| CGAATTAGGTCAAAGGACAGTGAAAGGCGACGTA | 4.51 | 3.08 | 0.314 | 2.23 | 0.106 | 6.11 | 9.47 | 8.69 | 8.66 | 9.34 | 8.15 | 7.88 | 2.44 | 2.21 | 1.46 | 0.358 | 2.87 | 0.296 | 4.18 |
| CGAACTAGGTCAAAGGACAGTGTAAGGCGACGTA | 3.76 | 2.6 | -0.176 | 1.73 | -0.314 | 5.13 | 9.94 | 8.19 | 6.9 | 8.83 | 7.92 | 7.95 | -0.12 | 0.849 | 1.19 | -0.0737 | 2.22 | 0.371 | 3.91 |
| CGAACTAGGTCACCTGGACAGTGAAGAGGTTGGA | 3.92 | 2.38 | 0.0453 | 1.79 | -0.443 | 5 | 8.13 | 6.5 | 4.2 | 5.86 | 8.17 | 8.6 | -0.299 | 1.42 | 1.46 | 0.15 | 2.53 | -0.115 | 4.05 |
| ATATGTACGTTAGGGTCATTCAGAAAGTAGGGAA | 4.38 | 3.61 | 0.485 | 3.96 | 1.15 | 4.77 | 2.68 | 2.97 | 1.27 | 2.07 | 0.518 | 2.04 | 1.66 | 2.39 | 4.47 | 1.32 | 4.93 | 1.08 | 3.1 |
| CGAATTAGGTCACCAGGACAGTGAAGAGGTTGGA | 4.43 | 2.73 | 0.379 | 2.04 | -0.0787 | 5.25 | 8.25 | 6.75 | 4.82 | 6.53 | 8.17 | 8.71 | 2.04 | 2.36 | 1.78 | 0.578 | 2.92 | 0.711 | 4.52 |
| CGAACTAGGTCAAAGGACAGCGAAAGGCGACGTA | 4.22 | 2.78 | -0.185 | 1.94 | -0.366 | 5.76 | 10.8 | 8.88 | 9.93 | 10.3 | 8.31 | 8.46 | 0.805 | 1.59 | 1.22 | -0.642 | 2.66 | 0.165 | 3.93 |
| CGAACTAGGTCACCAGGCCAGTGAAGAGGTTGGA | 4.08 | 2.41 | -0.125 | 1.44 | -0.76 | 5.2 | 8.64 | 7.15 | 4.02 | 6.44 | 8.23 | 8.8 | 0.89 | 2.25 | 1.18 | -0.53 | 2.73 | -0.334 | 4.22 |
| ATATGTGGGTTAGGGTCATTCAGAAAGTAGGGAA | 5.21 | 4.67 | 1.97 | 5.31 | 3.87 | 5.7 | 7.6 | 6.42 | 3.82 | 5.8 | 6.19 | 6.44 | 2.69 | 4.09 | 5.1 | 3.66 | 5.02 | 3.33 | 3.45 |
| CGAACTAGGTCTCCAGGACAGTGAAGAGGTTGGA | -0.128 | -0.769 | -0.494 | -0.832 | -1.01 | 0.539 | 0.908 | 0.999 | -0.187 | 0.153 | 4.77 | 4.03 | -0.626 | 0.0186 | -0.409 | -0.39 | -0.238 | -0.356 | 0.216 |
| CGAACTGGGTCAAAGGACAGTGAAAGGCGACGTA | 3.03 | 1.55 | -0.452 | 1.37 | -0.785 | 5.23 | 10.1 | 8.57 | 7.98 | 9.33 | 7.3 | 7.89 | -0.0176 | 0.919 | 1.21 | -0.282 | 2.12 | -0.262 | 3.44 |
| CGAAGTAGGTCAAAGGACAGTGAAAGGCGACGTA | 4.62 | 3.33 | 0.269 | 2.23 | -0.098 | 5.66 | 10.5 | 8.99 | 8.23 | 9.73 | 8.31 | 8.72 | 4.59 | 2.49 | 1.66 | 0.0557 | 2.53 | 0.312 | 3.93 |
| CGAACTAGGTCACCAGGTCAGTGAAGAGGTTGGA | 4.69 | 3.38 | 0.525 | 2.7 | -0.48 | 5.78 | 9.48 | 7.31 | 5.4 | 7.06 | 8.35 | 8.61 | 0.92 | 2.94 | 3.16 | 0.301 | 4.36 | 1.02 | 4.61 |
| CGAACTAGCTCACCAGGACAGTGAAGAGGTTGGA | -0.472 | -0.64 | -0.125 | -0.561 | -0.585 | -0.517 | 0.165 | -0.517 | -0.602 | -0.751 | 0.166 | -0.411 | 0.212 | -0.0125 | -0.706 | -0.202 | -0.594 | -0.478 | -0.409 |
